According to the supplement of paper PMC9942566:
Counter-ions that a name gives are not always drawn. ± gives the standard deviation of the averaged measurements.

What follows are compounds tested on Serratia marcescens K904 PosmB-luxCDABE reporter (pMQ747) (assay: PosmB-lux reporter fold induction (RLU/OD600 relative to no-compound control), highest over Biolog concentrations; higher = stronger reporter activation). Conditions: ΔrcsB mutant CMS5177; 4 h.
Method: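 Serratia marcescens K904 (wild type) or its isogenic ΔrcsB mutant, carrying the Rcs-dependent PosmB-luxCDABE reporter plasmid pMQ747, was grown in LB at OD600 0.1 in Biolog Phenotype MicroArray plates PM11-20 for 4 h at 30-32°C. Each compound is present at 3-4 proprietary concentrations (not stated); per the Fig. S1 legend the value given is the highest fold over those wells. Three independent trials.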

In order of rising “PosmB-lux reporter fold induction” value:
1. O=[N+]([O-])c1ccc(-[n+]2nc(-c3ccccc3)nn2-c2ccc(I)cc2)cc1 [iodonitro tetrazolium violet] (Biolog plate: PM19, well positions: D5-8)  0.242 ± 0.11
2. O=c1ccc2ccccc2o1 [coumarin] (Biolog plate: PM19, well positions: A9-12)  0.853 ± 0.16
3. O=c1c(O)c(-c2cc(O)c(O)c(O)c2)oc2cc(O)cc(O)c12 [myricetin] (Biolog plate: PM18, well positions: G9-12)  0.868 ± 0.31
4. NC(CO)C(=O)NNCc1ccc(O)c(O)c1O (stereo not given) [Benserazide] (Biolog plate: PM20, well positions: A9-12)  0.916 ± 0.14
5. [Na+].[Na+].[O]=[W](=[O])([O-])[O-] [sodium tungstate] (Biolog plate: PM17, well positions: E9-12)  0.99 ± 0.14
6. CC(C(=O)O)c1cccc(C(=O)c2ccccc2)c1 (stereo not given) [ketoprofen (an NSAID)] (Biolog plate: PM18, well positions: A2-4)  1 ± 0.37
7. CC1(C)S[C@@H]2[C@H](NC(=O)C(C(=O)O)c3ccccc3)C(=O)N2[C@H]1C(=O)O (stereo not given in full) [Carbenicillin] (Biolog plate: PM12, well positions: A9-12)  1.03 ± 0.29
8. CC1(C)S[C@@H]2[C@H](NC(=O)C(C(=O)O)c3ccccc3)C(=O)N2[C@H]1C(=O)O (stereo not given in full) [Carbenicillin] (Biolog plate: PM14, well positions: G5-8)  1.05 ± 0.096
9. CN(C)CCC=C1c2ccccc2CCc2ccccc21 [amitriptyline] (Biolog plate: PM20, well positions: A2-4)  1.16 ± 0.17
10. O=C1CN(/N=C/c2ccc([N+](=O)[O-])o2)C(=O)N1 [Nitrofurantoin] (Biolog plate: PM14, well positions: E5-8)  1.19 ± 0.084
11. CCN1CCN(C(=O)N[C@@H](C(=O)N[C@@H]2C(=O)N3[C@@H]2SC(C)(C)[C@@H]3C(=O)O)c2ccccc2)C(=O)C1=O [Piperacillin] (Biolog plate: PM14, well positions: F5-8)  1.2 ± 0.13
12. CN(C)c1ccc(C(=C2C=CC(=[N+](C)C)C=C2)c2ccc(N(C)C)cc2)cc1 [crystal violet] (Biolog plate: PM20, well positions: E1-4)  1.24 ± 0.17
13. Cc1ccc2c(Cl)cc(Cl)c(O)c2n1 [5,7-Dichloro-8-hydroxy-quinaldine] (Biolog plate: PM15, well positions: B9-12)  1.27 ± 0.13
14. CN(C)[C@@H]1C(O)=C(C(N)=O)C(=O)[C@@]2(O)C(O)=C3C(=O)c4c(O)ccc(Cl)c4[C@@](C)(O)[C@H]3C[C@@H]12 [Chlortetracycline] (Biolog plate: PM11, well positions: A5-8)  1.3 ± 0.26
15. Cc1onc(-c2ccccc2)c1C(=O)N[C@@H]1C(=O)N2[C@@H]1SC(C)(C)[C@@H]2C(=O)O [Oxacillin] (Biolog plate: PM12, well positions: B1-4)  1.31 ± 0.52
16. CC(=O)OCC1=C(C(=O)O)N2C(=O)[C@@H](NC(=O)Cc3cccs3)[C@H]2SC1 [Cephalothin] (Biolog plate: PM11, well positions: H1-4)  1.37 ± 0.15
17. Oc1c(Cl)cc(Cl)c2cccnc12 [5,7-Dichloro-8-hydroxyquinoline] (Biolog plate: PM15, well positions: C1-4)  1.43 ± 0.18
18. CCn1cc(C(=O)O)c(=O)c2cc(F)c(N3CCNCC3)nc21 [Enoxacin] (Biolog plate: PM11, well positions: E5-8)  1.45 ± 0.3
19. CNC(C)C1CCC(N)C(OC2C(N)CC(N)C(OC3OCC(C)(O)C(NC)C3O)C2O)O1 (stereo not given) [Gentamicin] (Biolog plate: PM11, well positions: G5-8)  1.47 ± 0.41
20. Cc1noc(NS(=O)(=O)c2ccc(N)cc2)c1C [sulfisoxazole] (Biolog plate: PM18, well positions: C5-8)  1.5 ± 0.35
21. OC(CCN1CCCCC1)(c1ccccc1)c1ccccc1 [pridinol] (Biolog plate: PM20, well positions: F9-12)  1.5 ± 0.42
22. Oc1c(I)cc(Cl)c2cccnc12 [5-chloro-7-iodo-8-hydroxy-quinoline] (Biolog plate: PM16, well positions: A9-12)  1.51 ± 0.53
23. O=C1OC(CN2CCOCC2)CN1/N=C/c1ccc([N+](=O)[O-])o1 (stereo not given) [Furaltadone] (Biolog plate: PM14, well positions: A5-8)  1.51 ± 0.47
24. Cn1nnnc1SCC1=C(C(=O)O)N2C(=O)[C@@H](NC(=O)[C@H](OC=O)c3ccccc3)[C@H]2SC1 [cefamandole nafate] (Biolog plate: PM17, well positions: G5-8)  1.52 ± 0.36
25. C1COCCOCCOCCOCCOCCO1 [18-crown-6 ether] (Biolog plate: PM20, well positions: D9-12)  1.53 ± 0.55
26. O=C(O)CN(CCOCCOCCN(CC(=O)O)CC(=O)O)CC(=O)O (Biolog plate: PM14, well positions: H1-4)  1.53 ± 0.51
27. Cc1ncc([N+](=O)[O-])n1CC(O)CCl (stereo not given) [ornidazole] (Biolog plate: PM20, well positions: C9-12)  1.59 ± 0.49
28. Cc1cc(O)cc(C)c1Cl [chloroxylenol] (Biolog plate: PM16, well positions: H5-8)  1.72 ± 0.43
29. CN(C)[C@@H]1C(O)=C(C(=O)NCN2CCCC2)C(=O)[C@@]2(O)C(O)=C3C(=O)c4c(O)cccc4[C@@](C)(O)[C@H]3C[C@@H]12 [Rolitetracycline] (Biolog plate: PM13, well positions: D9-12)  1.73 ± 0.11
30. NC(CO)C(=O)NO (racemic) [D,L-Serine hydroxamate] (Biolog plate: PM12, well positions: C9-12)  1.74 ± 1.6
31. CN(C)c1ccc(O)c2c1C[C@H]1C[C@H]3[C@H](N(C)C)C(O)=C(C(N)=O)C(=O)[C@@]3(O)C(O)=C1C2=O [Minocycline] (Biolog plate: PM11, well positions: C9-12)  1.8 ± 0.42
32. O=C(N[C@H](CO)[C@H](O)c1ccc([N+](=O)[O-])cc1)C(Cl)Cl [Chloramphenicol] (Biolog plate: PM14, well positions: F1-4)  1.87 ± 1.1
33. Cc1cc(NS(=O)(=O)c2ccc(N)cc2)no1 [Sulfa-methoxazole] (Biolog plate: PM12, well positions: G5-8)  1.9 ± 1.2
34. CC1COc2c(N3CCN(C)CC3)c(F)cc3c(=O)c(C(=O)O)cn1c23 (stereo not given) [Ofloxacin] (Biolog plate: PM11, well positions: H9-12)  1.96 ± 0.47
35. C[n+]1c2cc(N)ccc2cc2ccc(N)cc21.Nc1ccc2cc3ccc(N)cc3nc2c1 [Acriflavine] (Biolog plate: PM14, well positions: A2-4)  2.05 ± 0.23
36. N=C(N)N [Guanidine hydrochloride] (Biolog plate: PM15, well positions: A5-8)  2.09 ± 0.16
37. CN(C)C(=O)/N=N/C(=O)N(C)C [diamide] (Biolog plate: PM16, well positions: D5-8)  2.26 ± 0.64
38. CO[C@H]1C[C@H](O[C@H]2[C@H](C)[C@@H](O[C@@H]3O[C@H](C)C[C@H](N(C)C)[C@H]3OC(C)=O)[C@@H](C)C[C@@]3(CO3)C(=O)[C@H](C)[C@@H](OC(C)=O)[C@@H](C)[C@@H](C)OC(=O)[C@@H]2C)O[C@@H](C)[C@@H]1OC(C)=O [troleandomycin] (Biolog plate: PM20, well positions: H9-12)  2.33 ± 1.1
39. COc1ccc(C[C@H](N)C(=O)N[C@H]2[C@@H](O)[C@H](n3cnc4c(N(C)C)ncnc43)O[C@@H]2CO)cc1 [Puromycin] (Biolog plate: PM15, well positions: F9-12)  3.56 ± 1.7
40. CO[C@H]1/C=C/O[C@@]2(C)Oc3c(C)c(O)c4c(O)c(c(/C=N/N5CCN(C)CC5)c(O)c4c3C2=O)NC(=O)/C(C)=C\C=C\[C@H](C)[C@H](O)[C@@H](C)[C@@H](O)[C@@H](C)[C@H](OC(C)=O)[C@@H]1C [Rifampicin] (Biolog plate: PM12, well positions: H5-8)  17.2 ± 8.3
